From PubChem BioAssay (NCI)
This is part of a sample that, as a whole, favours compounds with a hit. Of some 79,000 tested, about 15% had one in any assay. Rule as the data show it: active = growth inhibition above about 70%; inactive = the rest.

Columns and labels:
[1] = NCI Yeast Anticancer Drug Screen. Data for the rad50 strain (AID 155);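 also: 0% = growth of vehicle-only cultures of the same strain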; conditions: S. cerevisiae rad50 strain growth inhibition; at 50.0 µM; active compounds read high
Method in brief: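 A DNA repair-deficient yeast mutant serves as the test organism; compound-induced growth inhibition is calculated against vehicle-treated cells.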

[2] = NCI Yeast Anticancer Drug Screen. Data for the mec2-1 strain (AID 157); conditions: S. cerevisiae mec2-1 strain, at 50.0 µM, active compounds read high
Method in brief: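 mec2-1 yeast strain, carrying an alteration in DNA damage repair or cell cycle control, was exposed to compounds; growth inhibition was measured relative to vehicle-treated controls.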

[3] = NCI Yeast Anticancer Drug Screen. Data for the sgs1 mgt1 strain (AID 161);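 also: 0% = growth of cultures given vehicle only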; conditions: S. cerevisiae sgs1 mgt1 strain, at 50.0 µM, active compounds read high
Method in brief: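 This yeast growth screen uses a strain with defined DNA-repair lesions; compound-treated growth is compared with vehicle-treated growth.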

[4] = NCI Yeast Anticancer Drug Screen. Data for the cln2 rad14 strain (AID 165);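 also: 0% = growth equal to vehicle treated cultures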; conditions: S. cerevisiae cln2 rad14 strain, at 50.0 µM, active compounds read high
Method in brief: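 Yeast carrying cln2 and rad14 alterations (cell cycle control and DNA damage repair) were exposed to compounds. Growth inhibition was measured against vehicle-treated controls.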

[5] = NCI Yeast Anticancer Drug Screen. Data for the bub3 strain (AID 167); conditions: S. cerevisiae bub3 mutant strain, at 50.0 µM, active compounds read high
Method in brief: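 Inhibition values come from growth of compound-treated mutant yeast normalised to vehicle-treated controls.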

[6] = NCI Yeast Anticancer Drug Screen. Data for the mlh1 rad18 strain (AID 175); conditions: S. cerevisiae mlh1 rad18 strain growth inhibition; at 50.0 µM; active compounds read high
Method in brief: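 Growth inhibition of the yeast strain was measured after compound exposure and expressed relative to vehicle-treated controls. The strain carries defined defects in DNA damage repair.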

Measured: growth inhibition

CN(C)c1ccc(/C=N/NC(=O)c2ccc(N)cc2)cc1
inactive: [1] 1.35% | [2] 5.15% | [3] -12.7% | [4] -12.4% | [5] -2.4% | [6] 14.3%

COc1cc(C(O)C2(c3ccc(O)c(OC)c3)NC(=O)NC2=O)ccc1O (stereo not given)
inactive: [1] -22.2% | [2] 16.3% | [3] -9.35% | [4] -16.9% | [5] 35.2% | [6] -14.3%

CCOC(=O)C1CC1c1ccccc1 (stereo not given)
inactive: [1] 6.1% | [2] -7.9% | [3] -0.25% | [4] -8.65% | [5] -3.6% | [6] 8.5%

CN(C=O)c1ccccc1
inactive: [1] 3.6% | [2] 1.8% | [3] 6.15% | [4] 11.7% | [5] 2.05% | [6] 3.05%

COC(=O)c1oc([N+](=O)[O-])c(-c2ccccc2)c1-c1ccccc1
inactive: [1] 6.95% | [2] 12.5% | [3] 29.3% | [4] -11.5% | [5] 6.85% | [6] 24.1%

CN(C)CC(=O)N1CCc2c([nH]c3ccccc23)C1c1cccnc1 (stereo not given)
inactive: [1] -44.9% | [2] -10.2% | [3] 3.6% | [4] -3.1% | [5] -15.3% | [6] -16.9%

COC(=O)C(=O)C(C(=O)C(=O)Nc1cc(C)ccc1C)c1nc2ccccc2[nH]c1=O (stereo not given)
inactive: [1] 13% | [2] -11.9% | [3] 14.4% | [4] 21.1% | [5] -13.7% | [6] 9.4%

CC(=O)Nc1ccc2oc(C)nc2c1
inactive: [1] 23.9% | [2] -1.3% | [3] 8.3% | [4] 8.7% | [5] 13.2% | [6] 20.6%

Nc1cn(Cc2ccccc2)c2nc(/C=C3/C=CC=CC3=O)c(O)n12
inactive: [1] 2.25% | [2] 1.75% | [3] -6.9% | [4] -5.45% | [5] 0.9% | [6] 8.85%

O=[N+]([O-])c1ccc(NC(c2ccccc2)c2ccc3cccnc3c2O)cc1 (stereo not given)
inactive: [1] -6.35% | [2] -20.1% | [3] 0.2% | [4] -15.3% | [5] -2.75% | [6] -10.3%

COc1cc(/C=C2/C(=O)N(C(=O)c3ccc(Cl)cc3)N=C2C)cc(OC)c1OC
inactive: [1] 10% | [2] -5.75% | [3] 2.95% | [4] -48.1% | [5] 24.6% | [6] 39%

Cc1nc2ccc(Cl)c(Cl)c2s1
inactive: [1] 2% | [2] -16.3% | [3] -3% | [4] -26% | [5] 6.65% | [6] -10.4%

NC(CC(=O)NC(CC(=O)O)C(=O)O)C(=O)O (stereo not given)
inactive: [1] -5.5% | [2] -1% | [3] -8.9% | [4] -56% | [5] -20% | [6] 5.2%

CCc1nc2cc(F)ccc2[nH]c1=O
inactive: [1] 17.3% | [2] 24.2% | [3] 28.9% | [4] 21.4% | [5] 40.9% | [6] -7.55%

CC(=O)Nc1cccc(Oc2ccc(Cl)cc2[N+](=O)[O-])c1
inactive: [1] 13% | [2] -6.6% | [3] -2.75% | [4] -5.2% | [5] 2.35% | [6] 7.95%

Cc1cc(Cl)ccc1NC(=O)C1C(=O)C(=O)N(c2ccc(Cl)cc2C)C1=O (stereo not given)
inactive: [1] 7.4% | [2] -2.3% | [3] 14.8% | [4] 13.4% | [5] -18.2% | [6] 17.2%

CCCCCCCCCCCCCCCC(=O)CCCCCCCCCCCCCCC
inactive: [1] 21.1% | [2] -15.9% | [3] 6.35% | [4] -3.8% | [5] -0.95% | [6] 28.9%

O=C(Nc1cccc(Cl)c1)c1cc2cc(N=Nc3ccc(Br)cc3)ccc2oc1=O
inactive: [1] 36.4% | [2] 33.6% | [3] 27% | [4] 29.1% | [5] 9.45% | [6] 18.2%

CCNc1nc2c(=O)n(C)c(=O)n(C)c2s1
inactive: [1] -31% | [2] -26.2% | [3] -4.05% | [4] -6.2% | [5] -10.6% | [6] -5.65%

CC(=O)OCC1OC(n2cccnc2=O)C(OC(C)=O)C1OC(C)=O (stereo not given)
inactive: [1] -0.55% | [2] 2.75% | [3] 2.25% | [4] 7.8% | [5] 8.7% | [6] 0.9%
